Test results from PubChem BioAssay (NCATS).
Unmarked numbers belong to inactive results. Results filed as inconclusive are left out. Active and inactive are the calls of the source. Unless noted, the call rests on the fitted dose curve; in most records, active means well fitted curve in the direction sought with a large enough effect; inconclusive means small, poorly fitted or top-dose-only effect, or another doubt; inactive means no such curve, though single readings can be large; an effect the other way counts as inactive or inconclusive.

Assays:
[1] = biological target: Lysosomal acid glucosylceramidase (Homo sapiens) (UniProt P04062); assay: Glucocerebrosidase-p2 (AID 348; in the data active means potency below about 10 µM; further: potency means the concentration at half of the fitted maximal effect); conditions: purified GBA, blue fluorogenic substrate, 40 min
Sequence of Lysosomal acid glucosylceramidase (Homo sapiens) (P04062 whole entry, looked up): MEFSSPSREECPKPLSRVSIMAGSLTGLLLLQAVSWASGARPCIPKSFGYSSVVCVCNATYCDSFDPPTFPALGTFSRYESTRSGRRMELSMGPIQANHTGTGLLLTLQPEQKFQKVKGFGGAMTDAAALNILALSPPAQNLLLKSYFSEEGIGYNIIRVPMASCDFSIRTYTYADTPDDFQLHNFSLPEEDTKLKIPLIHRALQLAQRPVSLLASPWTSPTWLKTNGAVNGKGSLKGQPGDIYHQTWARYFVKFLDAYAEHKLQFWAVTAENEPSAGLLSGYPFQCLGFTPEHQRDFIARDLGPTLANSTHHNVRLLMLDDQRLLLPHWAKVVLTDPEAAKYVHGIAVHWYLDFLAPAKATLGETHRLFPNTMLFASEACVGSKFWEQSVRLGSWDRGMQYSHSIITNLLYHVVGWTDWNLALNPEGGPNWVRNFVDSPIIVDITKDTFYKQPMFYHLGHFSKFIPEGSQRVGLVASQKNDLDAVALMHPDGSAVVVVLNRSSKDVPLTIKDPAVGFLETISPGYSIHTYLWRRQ
Summary of the method: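 Normal human glucocerebrosidase (0.2 nM) with blue fluorogenic substrate (80 uM final) in citrate/phosphate pH 5.9 with 10mM sodium taurocholate, 0.01% tween-20; 40 min RT, NaOH/glycine stop; fluorescence Ex 365/Em 440; AC50 from a titration from 0.6 nM upwards.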

[2] = AP1 Signaling Pathway (AID 357; active means well fitted curve in either direction with a large enough effect, not every such curve was filed as active;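 further: ME-180 reporter cells stimulated with EGF at its EC50 level; on the % scale 0 is the no-effect control and ±100 the full control effect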); conditions: ME-180 AP-1-bla reporter, EGF-induced, beta-lactamase ratio, 5 h; at 7.69 µM (top of the series) unless noted
Summary of the method: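 In this screen, ME-180 cells in Opti-MEM with 0.5% dialyzed FBS received EC50 EGF and compound titrations for 5 h. AP-1 reporter beta-lactamase was detected via CCF4 ratio, giving AC50 for positive and negative modulators.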

[3] = biological target: Cytochrome P450 1A2 (Homo sapiens) (UniProt P05177); assay: p450-cyp1a2 (AID 410; calls by dose curve; further: potency means the concentration at half of the fitted maximal effect); conditions: recombinant CYP1A2, luciferin-ME demethylation, luminescence; series mostly up to 57 µM
Sequence of Cytochrome P450 1A2 (Homo sapiens) (P05177 whole entry, looked up): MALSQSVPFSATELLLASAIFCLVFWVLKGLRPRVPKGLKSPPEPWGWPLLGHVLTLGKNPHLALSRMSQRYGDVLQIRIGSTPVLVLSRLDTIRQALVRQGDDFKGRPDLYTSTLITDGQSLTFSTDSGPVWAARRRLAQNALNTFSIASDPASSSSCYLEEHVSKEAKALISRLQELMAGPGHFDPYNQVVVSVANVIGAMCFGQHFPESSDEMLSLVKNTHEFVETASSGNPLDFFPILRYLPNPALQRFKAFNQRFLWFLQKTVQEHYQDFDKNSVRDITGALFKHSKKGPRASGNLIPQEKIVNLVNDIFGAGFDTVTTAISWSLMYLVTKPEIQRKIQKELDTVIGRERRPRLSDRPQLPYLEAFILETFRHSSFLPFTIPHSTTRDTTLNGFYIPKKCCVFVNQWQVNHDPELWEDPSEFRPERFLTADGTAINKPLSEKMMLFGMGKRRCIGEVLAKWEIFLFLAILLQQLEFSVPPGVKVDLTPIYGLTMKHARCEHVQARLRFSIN
Summary of the method: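 20nM CYP1A2, 100uM Luciferin-ME (=Km), 100mM KPO4; cpd 10 min RT; +NADPH regen, 60 min RT; stop/detect 20 min; luminescence. Normalized to furafylline 57 uM = full inhibition.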

[4] = NFAT Signaling Pathway (AID 444; active means well fitted curve in either direction with a large enough effect, not every such curve was filed as active;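 further: carbachol stimulus at about its EC50 of 1 µM final; on the % scale 0 is the no-effect control and ±100 the full control effect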); conditions: Jurkat NFAT-bla M1, carbachol, beta-lactamase ratio, 5 h; at 7.69 µM (top of the series) unless noted
Summary of the method: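 Read-out: CCF4 FRET ratio (460 nm/530 nm) after 1 h RT dye loading, used for %activity and AC50 from titration series. Cells: Jurkat NFAT-β-lactamase/M1 line, treated with compound plus 1 uM carbachol for 5 h, 37 °C.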

[5] = Stat Signaling Pathway (AID 446; active means well fitted curve in either direction with a large enough effect, not every such curve was filed as active;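 further: ME-180 cervical cancer cells given 40 pM IL-6 alongside compound; SIE-controlled beta-lactamase reporter measured as 460/530 nm FRET emission ratio; on the % scale 0 is the no-effect control and ±100 the full control effect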); conditions: ME-180 SIE beta-lactamase reporter, IL-6 stimulated, 5 h; at 7.69 µM (top of the series) unless noted
Summary of the method: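 Emission at 460 and 530 nm (excitation 405 nm) reports SIE-controlled beta-lactamase in ME-180 cells. Cells received compound with 40 pM IL-6 for 5 hrs at 37 C; data scaled between 300 pM IL-6 and 125 nM JAK-inhibitor controls.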

[6] = biological target: Glucocorticoid receptor (Homo sapiens) (UniProt P04150); assay: GR-GFP Redistribution (AID 450;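 active means compounds whose dose series gives a full or clear partial fitted curve of increased nuclear translocation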; further: potency means the concentration at half of the fitted maximal effect); conditions: U2OS GR-GFP nuclear translocation, laser cytometry, 2 h
Sequence of Glucocorticoid receptor (Homo sapiens) (P04150 whole entry, looked up, the tested form may be a part): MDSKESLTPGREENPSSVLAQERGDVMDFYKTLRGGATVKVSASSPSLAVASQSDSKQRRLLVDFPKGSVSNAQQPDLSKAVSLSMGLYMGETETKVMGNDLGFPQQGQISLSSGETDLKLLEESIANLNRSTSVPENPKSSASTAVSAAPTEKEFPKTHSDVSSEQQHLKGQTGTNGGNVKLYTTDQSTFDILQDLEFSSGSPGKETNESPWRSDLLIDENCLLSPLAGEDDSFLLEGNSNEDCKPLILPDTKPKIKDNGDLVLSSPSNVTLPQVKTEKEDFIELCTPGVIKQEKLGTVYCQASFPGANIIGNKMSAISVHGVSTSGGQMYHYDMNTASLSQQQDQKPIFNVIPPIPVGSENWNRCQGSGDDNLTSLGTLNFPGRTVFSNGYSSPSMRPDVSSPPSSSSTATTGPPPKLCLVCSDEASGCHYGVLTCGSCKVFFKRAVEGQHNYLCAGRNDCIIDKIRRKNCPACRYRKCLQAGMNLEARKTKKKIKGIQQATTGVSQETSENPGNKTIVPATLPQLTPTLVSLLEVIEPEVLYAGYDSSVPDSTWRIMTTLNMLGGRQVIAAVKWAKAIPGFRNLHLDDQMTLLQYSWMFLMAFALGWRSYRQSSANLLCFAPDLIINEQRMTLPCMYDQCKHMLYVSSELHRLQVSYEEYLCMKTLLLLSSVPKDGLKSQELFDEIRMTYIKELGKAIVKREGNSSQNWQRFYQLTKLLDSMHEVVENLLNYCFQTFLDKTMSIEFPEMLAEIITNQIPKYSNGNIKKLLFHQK

[7] = biological target: Glucocorticoid receptor (Homo sapiens) (UniProt P04150); assay: GR-EFC Redistribution (AID 451; calls by dose curve; further: potency means the concentration at half of the fitted maximal effect); conditions: CHO-K1 GR-EFC translocation, beta-gal luminescence, 2 h
Summary of the method: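 Translocation of GR-ED fusion to nuclear EA restores b-gal, read by luminescence after 1 h room-temperature detection. Engineered CHO-K1 biosensor cells, 1,000/well, exposed 2 h at 37 C to titrations up to 46 uM final.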

[8] = biological target: Mitogen-activated protein kinase 10 (Mus musculus) (UniProt Q61831); assay: JNK3 AlphaScreen Assay (AID 530; active means well fitted curve in either direction with a large enough effect, not every such curve was filed as active;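 further: kinase came from lysate of stimulated human HepG2 cells; signal reports phosphorylation of biotinylated GST-cJun 1-79 at Ser73 with 10 µM ATP; on the % scale 0 is the no-effect control and ±100 the full control effect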); conditions: JNK3 lysate, c-Jun phosphorylation; series mostly up to 57.1 µM
Summary of the method: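 Kinase buffer: 20 mM Tris-HCl pH 7.6, 10 mM MgCl2, 1 mM DTT, 0.1 mM Na3VO4, 0.01% Tween-20; ATP 10 uM. Substrate biotin-GST-cJun(1-79), enzyme from activated HepG2 lysates. Detection by Ser73 phospho-antibody AlphaScreen.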

[9] = biological target: Cytochrome P450 2C19 (Homo sapiens) (UniProt P33261); assay: qHTS Assay for Inhibitors and Substrates of Cytochrome P450 2C19 (AID 899); conditions: recombinant CYP2C19, luciferin-H EGE luminescence; series mostly up to 57.1 µM; further: potency means the concentration at half of the fitted maximal effect; nearly all actives have a fitted effect of over 60% in size
Sequence of Cytochrome P450 2C19 (Homo sapiens) (P33261 whole entry, looked up): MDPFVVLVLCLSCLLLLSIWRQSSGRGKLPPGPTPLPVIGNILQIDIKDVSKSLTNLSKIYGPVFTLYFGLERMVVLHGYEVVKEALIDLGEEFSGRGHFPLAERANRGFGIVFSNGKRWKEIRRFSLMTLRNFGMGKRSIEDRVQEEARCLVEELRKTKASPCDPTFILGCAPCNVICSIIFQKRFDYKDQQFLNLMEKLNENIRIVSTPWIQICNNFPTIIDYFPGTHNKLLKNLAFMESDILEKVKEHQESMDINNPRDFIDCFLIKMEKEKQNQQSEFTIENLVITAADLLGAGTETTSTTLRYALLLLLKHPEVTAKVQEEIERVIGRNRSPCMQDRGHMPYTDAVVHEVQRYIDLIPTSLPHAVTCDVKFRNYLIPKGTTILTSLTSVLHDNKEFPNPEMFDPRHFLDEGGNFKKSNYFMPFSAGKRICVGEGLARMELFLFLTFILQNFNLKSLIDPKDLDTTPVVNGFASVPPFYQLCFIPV
Summary of the method: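 Reactions contain 5nM enzyme, 10uM Luciferin-H EGE (KM) and 50mM KPO4; compound preincubates 10 min at 37C, NADPH regeneration starts turnover for 60 min. Luminescence after detection reagent gives activity.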

[10] = biological target: Dual specificity protein kinase CLK4 (Homo sapiens) (UniProt Q9HAZ1); assay: qHTS Assay for Inhibitors of CDC-like Kinase 4 (ADP-Glo Assay) (AID 1771); conditions: recombinant CLK4, ADP-Glo luminescence; series mostly up to 80 µM; further: nearly all actives have a fitted effect of over 70% in size; further: potency means the concentration at half of the fitted maximal effect
Sequence of Dual specificity protein kinase CLK4 (Homo sapiens) (Q9HAZ1 whole entry, looked up): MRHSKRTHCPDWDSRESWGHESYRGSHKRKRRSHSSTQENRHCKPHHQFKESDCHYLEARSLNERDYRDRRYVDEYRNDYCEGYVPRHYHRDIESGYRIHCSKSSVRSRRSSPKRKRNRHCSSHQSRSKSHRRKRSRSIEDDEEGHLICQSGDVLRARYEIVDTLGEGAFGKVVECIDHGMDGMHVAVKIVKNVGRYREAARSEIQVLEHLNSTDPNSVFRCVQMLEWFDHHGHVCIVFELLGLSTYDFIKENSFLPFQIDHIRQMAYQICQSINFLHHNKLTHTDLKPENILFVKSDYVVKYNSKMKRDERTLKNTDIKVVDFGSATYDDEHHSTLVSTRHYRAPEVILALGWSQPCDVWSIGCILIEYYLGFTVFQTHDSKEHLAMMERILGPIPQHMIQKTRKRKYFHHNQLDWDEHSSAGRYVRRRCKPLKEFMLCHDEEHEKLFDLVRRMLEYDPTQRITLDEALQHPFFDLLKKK
Summary of the method: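 25 nM Clk4, 100 uM RS peptide, 1 uM ATP (final); 2 mM MgCl2, 0.5 mM EGTA, 2.5 mM DTT, 0.01% Triton X-100; 1 hr RT. ADP-Glo readout: ATP depletion 45 min, conversion/luciferase 30 min, luminescence.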

[11] = biological target: Dual specificity protein kinase CLK4 (Homo sapiens) (UniProt Q9HAZ1); assay: qHTS Assay for Inhibitors of CDC-like Kinase 4 (ADP-FP Assay) (AID 1795); conditions: Transcreener ADP fluorescence polarization; series mostly up to 50 µM; further: nearly all actives have a fitted effect of over 60% in size; further: potency means the concentration at half of the fitted maximal effect
Summary of the method: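 Clk4 6.25 nM; RS peptide 100 uM; ATP 1 uM; 25 mM Tris pH 7.5, 10 mM MgCl2; 1 h reaction. ADP detected via antibody/orange tracer FP displacement; TG003 positive control.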

[12] = biological target: Ubiquitin carboxyl-terminal hydrolase 1 (Homo sapiens) (UniProt O94782); assay: Inhibitors of USP1/UAF1: Pilot qHTS (AID 504865); conditions: purified USP1/UAF1, Ub-rhodamine cleavage fluorescence; series mostly up to 54.9 µM; further: nearly all actives have a fitted effect of over 35% in size; further: potency means the concentration at half of the fitted maximal effect
Sequence of Ubiquitin carboxyl-terminal hydrolase 1 (Homo sapiens) (O94782 whole entry, looked up): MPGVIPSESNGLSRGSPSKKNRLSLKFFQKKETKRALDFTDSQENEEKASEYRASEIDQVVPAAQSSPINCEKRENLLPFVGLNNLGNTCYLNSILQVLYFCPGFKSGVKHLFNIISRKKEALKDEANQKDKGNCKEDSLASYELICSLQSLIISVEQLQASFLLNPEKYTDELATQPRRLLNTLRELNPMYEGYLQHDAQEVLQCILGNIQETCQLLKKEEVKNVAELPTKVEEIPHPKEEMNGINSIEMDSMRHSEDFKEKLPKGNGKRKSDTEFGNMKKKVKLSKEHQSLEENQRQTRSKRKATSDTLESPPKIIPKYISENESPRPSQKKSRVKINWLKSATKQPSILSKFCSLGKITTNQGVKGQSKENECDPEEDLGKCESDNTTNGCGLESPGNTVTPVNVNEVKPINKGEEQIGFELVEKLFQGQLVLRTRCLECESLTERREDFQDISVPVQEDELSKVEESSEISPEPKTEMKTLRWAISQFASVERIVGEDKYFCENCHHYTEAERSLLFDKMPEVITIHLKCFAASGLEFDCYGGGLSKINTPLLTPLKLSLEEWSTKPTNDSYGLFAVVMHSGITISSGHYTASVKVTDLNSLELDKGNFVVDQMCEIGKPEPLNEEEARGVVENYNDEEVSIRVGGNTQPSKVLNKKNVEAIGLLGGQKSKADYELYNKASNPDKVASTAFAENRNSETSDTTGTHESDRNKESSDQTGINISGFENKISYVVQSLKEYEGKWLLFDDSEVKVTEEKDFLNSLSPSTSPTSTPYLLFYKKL
Summary of the method: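 In 50mM HEPES pH 7.8 containing 0.5mM EDTA, 1mM TCEP, 0.1 mg/ml BSA and 0.01% Tween-20, 1nM USP1/UAF1 is exposed to compound for 15 min, then Ub-Rho (150nM final) is added and fluorescence is read over time.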

[13] = Primary qHTS for small molecule stabilizers of the endoplasmic reticulum resident proteome: Secreted ER Calcium Modulated Protein (SERCaMP) assay (AID 1508630); conditions: SH-SY5Y GLuc-SERCaMP (Gaussia luciferase released on ER calcium loss) secretion, thapsigargin, luminescence; series mostly up to 38.4 µM; further: on the % scale 0 is the no-effect control and ±100 the full control effect
Summary of the method: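 The SH-SY5Y reporter protocol was run at 3 concentrations up to 38.3 uM (primary) or 11 concentrations (follow-up): 16 h compound, 100 nM thapsigargin for 4 h, then extracellular luciferase luminescence.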

[14] = biological target: 3',5'-cyclic-AMP phosphodiesterase 4B (Homo sapiens) (UniProt Q07343); assay: qHTS Assay for Inhibitors of PDE-IV (AID 607; active means well fitted activation curve with a large enough effect in the main read-out, with a control signal flat, not every such curve was filed as active; further: % of control where 0% means no effect); conditions: HEK293 ACTOne CNG channel cells, membrane potential fluorescence; series mostly up to 22.9 µM
Sequence of 3',5'-cyclic-AMP phosphodiesterase 4B (Homo sapiens) (Q07343 whole entry, looked up): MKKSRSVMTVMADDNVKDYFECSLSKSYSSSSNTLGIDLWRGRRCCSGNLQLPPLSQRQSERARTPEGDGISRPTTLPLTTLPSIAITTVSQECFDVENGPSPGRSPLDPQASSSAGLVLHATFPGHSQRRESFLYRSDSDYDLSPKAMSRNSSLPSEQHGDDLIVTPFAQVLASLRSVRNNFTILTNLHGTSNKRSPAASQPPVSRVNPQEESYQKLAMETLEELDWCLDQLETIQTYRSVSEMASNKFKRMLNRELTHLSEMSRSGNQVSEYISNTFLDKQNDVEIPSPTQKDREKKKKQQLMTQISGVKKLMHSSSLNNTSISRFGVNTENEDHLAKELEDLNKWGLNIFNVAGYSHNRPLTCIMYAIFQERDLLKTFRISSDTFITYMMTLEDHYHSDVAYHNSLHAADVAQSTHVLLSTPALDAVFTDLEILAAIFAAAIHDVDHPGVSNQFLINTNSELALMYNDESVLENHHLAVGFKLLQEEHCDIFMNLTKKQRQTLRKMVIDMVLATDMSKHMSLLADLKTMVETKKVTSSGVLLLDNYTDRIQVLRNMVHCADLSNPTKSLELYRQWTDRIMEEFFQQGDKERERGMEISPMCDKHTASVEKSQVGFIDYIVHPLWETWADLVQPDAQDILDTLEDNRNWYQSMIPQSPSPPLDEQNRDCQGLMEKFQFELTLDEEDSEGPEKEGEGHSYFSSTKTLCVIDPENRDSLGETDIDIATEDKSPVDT
Summary of the method: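 The readout is membrane depolarisation from a cAMP-sensing CNG channel, detected with a potential dye at ex 535/em 590. Cells were HEK293-derived (endogenous PDE-IV) at 1000 cells/well, titrated up to 22.9 uM final.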

[15] = biological target: Cytochrome P450 3A4 (Homo sapiens) (UniProt P08684); assay: qHTS Assay for Activators of Cytochrome P450 3A4 (AID 885); conditions: recombinant CYP3A4, Luciferin-PPXE luminescence, 60 min; series mostly up to 57.1 µM; further: nearly all actives have a fitted effect of over 65% in size
Sequence of Cytochrome P450 3A4 (Homo sapiens) (P08684 whole entry, looked up): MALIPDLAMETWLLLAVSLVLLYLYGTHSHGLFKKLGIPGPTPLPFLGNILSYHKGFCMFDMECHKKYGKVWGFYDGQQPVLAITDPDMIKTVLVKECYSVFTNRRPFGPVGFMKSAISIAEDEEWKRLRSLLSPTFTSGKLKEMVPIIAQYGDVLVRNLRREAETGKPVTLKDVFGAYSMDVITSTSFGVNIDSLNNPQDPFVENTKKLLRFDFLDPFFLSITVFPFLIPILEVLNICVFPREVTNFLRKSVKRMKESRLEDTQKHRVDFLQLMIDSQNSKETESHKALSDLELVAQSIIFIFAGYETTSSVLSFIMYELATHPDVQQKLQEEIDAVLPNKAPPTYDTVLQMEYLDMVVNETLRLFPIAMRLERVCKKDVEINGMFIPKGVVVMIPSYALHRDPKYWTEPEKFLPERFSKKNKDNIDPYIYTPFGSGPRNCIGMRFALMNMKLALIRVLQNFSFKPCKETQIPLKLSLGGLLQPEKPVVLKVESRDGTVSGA
Summary of the method: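 Activators are scored by enhanced luminescence from CYP3A4 conversion of luciferin-PPXE (25uM, equal to KM) to luciferin, after 60 min at RT with an NADPH-regenerating system.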

[16] = qHTS Assay for Identification of Small Molecule Agonists for Hypoxia Response Element Signaling Pathway (AID 914; active means well fitted activation curve with a large enough effect in the signal ratio, with a control signal flat, not every such curve was filed as active; the % refers to the signal ratio; further: potency means the concentration at half of the fitted maximal effect); conditions: ME-180 (cervical carcinoma) HRE-bla reporter, beta-lactamase ratio, CoCl2, 17 h; activation: stronger effect = higher value
Summary of the method: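 HRE-bla ME-180 cells with beta-lactamase reporter under hypoxia response element, compounds with EC50 CoCl2 for 17 hours at 37 C. CCF4 substrate, 460nm/530nm emission ratio gave %Activity; AC50 from titration series.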

[17] = biological target: Cytochrome P450 3A4 (Homo sapiens) (UniProt P08684); assay: qHTS Assay for Inhibitors and Substrates of Cytochrome P450 3A4 (AID 884); conditions: recombinant CYP3A4, Luciferin-PPXE luminescence; series mostly up to 57.1 µM; further: potency means the concentration at half of the fitted maximal effect; nearly all actives have a fitted effect of over 50% in size
Summary of the method: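 Luminescent readout of luciferin produced by CYP3A4 (20 nM) dealkylation of Luciferin-PPXE, 25 uM (its KM). NADPH-driven reaction ran 60 min at RT after 10 min compound preincubation; data scaled to 57 uM ketoconazole as 100% inhibition.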

[18] = biological target: Dual specificity protein kinase CLK4 (Homo sapiens) (UniProt Q9HAZ1); assay: qHTS Assay for Inhibitors of CDC-like Kinase 4 (Kinase-Glo Assay) (AID 1770); conditions: recombinant Clk4, Kinase-Glo ATP depletion luminescence; series mostly up to 66.7 µM; further: nearly all actives have a fitted effect of over 65% in size; further: potency means the concentration at half of the fitted maximal effect
Summary of the method: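 Substrate mix (RS peptide 100 uM, ATP 1 uM) dispensed, compound pinned in, then Clk4 added to 25 nM final. Incubated 4.5 h at RT; Kinase-Glo reagent added, luminescence read after 5 min.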

Cc1noc(C)c1-c1nc(Nc2ccc(F)cc2)c2ccccc2n1
Potency [1]: > 11.4 µM
activity change, negative = inhibition [2]: -5.88%
Potency [3]: 0.251 µM (active)
activity change, negative = inhibition [4]: 11.3%
activity, negative = inhibition [5]: 4.28%
Potency [6]: > 46 µM
Potency [7]: > 46 µM
Potency [8]: inactive
Potency [9]: 3.16 µM (active)
Potency [10]: inactive
Potency [11]: inactive
Potency [12]: inactive
outcome [13]: inactive

COc1ccccc1-c1nc(NCc2cccnc2)c2ccccc2n1
Potency [1]: > 11.4 µM
activity change, negative = inhibition [2]: 10.5%
Potency [3]: 0.794 µM (active)
activity change, negative = inhibition [4]: -29.2%
activity, negative = inhibition [5]: 12.9%
Potency [6]: > 46 µM
Potency [7]: > 46 µM
Potency [8]: inactive
Potency [14]: inactive
Potency [15]: inactive
Potency [10]: inactive
Potency [11]: inactive
outcome [13]: inactive

COc1cccc(Cn2c(=O)cnc3cnc(Nc4ccccc4)nc32)c1
Potency [1]: > 11.4 µM
activity change, negative = inhibition [2]: -26.5%
activity change, negative = inhibition [4]: 17.1%
activity, negative = inhibition [5]: -29.7%
Potency [6]: > 46 µM
Potency [7]: > 46 µM
Potency [8]: inactive
Potency [14]: inactive
Potency [10]: 2.24 µM (active)
Potency [11]: inactive
Potency [12]: inactive
outcome [13]: inactive

CCNc1ncc2nc(-c3cn(C)c4ccccc34)c(=O)n(Cc3ccc(F)cc3)c2n1
Potency [1]: > 11.4 µM
activity change, negative = inhibition [2]: -5.76%
Potency [3]: 15.8 µM (active)
activity change, negative = inhibition [4]: 2.58%
Potency [6]: > 9.22 µM
Potency [7]: > 46 µM
Potency [8]: inactive
Potency [14]: inactive
Potency [15]: inactive
Potency [16]: 2.51 µM (active)
Potency [10]: inactive
Potency [11]: inactive
Potency [12]: inactive
outcome [13]: inactive

COc1ncc2ncc(=O)n(CCc3ccccc3)c2n1
Potency [1]: > 11.4 µM
activity change, negative = inhibition [2]: -10.9%
activity change, negative = inhibition [4]: 4.91%
activity, negative = inhibition [5]: -13.6%
Potency [6]: > 9.22 µM
Potency [7]: > 46 µM
Potency [8]: inactive
Potency [14]: inactive
Potency [10]: 14.1 µM (active)
Potency [11]: 10 µM (active)
Potency [12]: inactive
outcome [13]: inactive

CN(Cc1ccco1)c1cc(-c2cccc(NS(C)(=O)=O)c2)ncn1
Potency [1]: > 11.4 µM
activity change, negative = inhibition [2]: 10.2%
Potency [3]: 3.98 µM (active)
activity change, negative = inhibition [4]: -5.51%
activity, negative = inhibition [5]: 11.3%
Potency [6]: > 46 µM
Potency [7]: > 46 µM
Potency [8]: inactive
Potency [14]: inactive
Potency [15]: inactive
Potency [10]: 8.91 µM (active)
Potency [11]: inactive
Potency [12]: inactive
outcome [13]: inactive

COc1ccc(CNc2cc(-c3ccccc3OC)ncn2)c(OC)c1
Potency [1]: > 11.4 µM
activity change, negative = inhibition [2]: -6.46%
activity change, negative = inhibition [4]: 17.7%
activity, negative = inhibition [5]: 5.25%
Potency [6]: > 46 µM
Potency [7]: > 46 µM
Potency [8]: inactive
Potency [14]: inactive
Potency [17]: 6.31 µM (active)
Potency [15]: inactive
Potency [9]: 2 µM (active)
Potency [10]: inactive
Potency [11]: inactive
Potency [12]: inactive
outcome [13]: inactive

COc1cccc(-c2nccc(NCc3ccccc3)n2)c1
Potency [1]: > 11.4 µM
Potency [3]: 0.501 µM (active)
activity change, negative = inhibition [4]: 15.6%
activity, negative = inhibition [5]: -13.5%
Potency [6]: > 46 µM
Potency [7]: > 46 µM
Potency [8]: inactive
Potency [15]: inactive
Potency [9]: 7.94 µM (active)
Potency [18]: 15.8 µM (active)
Potency [12]: 25.1 µM (active)
outcome [13]: inactive

CN(Cc1ccco1)c1cc(-c2ccccc2C(F)(F)F)ncn1
Potency [1]: > 11.4 µM
activity change, negative = inhibition [2]: 9.11%
activity change, negative = inhibition [4]: -16.3%
activity, negative = inhibition [5]: 3.49%
Potency [6]: > 46 µM
Potency [7]: > 46 µM
Potency [8]: inactive
Potency [14]: inactive
Potency [10]: inactive
Potency [11]: inactive
Potency [12]: inactive
outcome [13]: inactive

Cc1noc(C)c1-c1ccc2ncnc(N3CCOCC3)c2c1
Potency [1]: > 11.4 µM
activity change, negative = inhibition [2]: 11%
Potency [3]: 12.6 µM (active)
activity, negative = inhibition [5]: -8.22%
Potency [6]: > 46 µM
Potency [7]: > 46 µM
Potency [8]: inactive
Potency [14]: inactive
Potency [15]: inactive
Potency [10]: 7.94 µM (active)
Potency [11]: 8.91 µM (active)
Potency [12]: inactive
outcome [13]: inactive

CS(=O)(=O)Nc1cccc(-c2cncnc2Nc2ccccc2)c1
Potency [1]: > 11.4 µM
activity change, negative = inhibition [2]: -20.2%
Potency [3]: 5.01 µM (active)
activity change, negative = inhibition [4]: 23.9%
activity, negative = inhibition [5]: -2.71%
Potency [6]: > 46 µM
Potency [7]: > 46 µM
Potency [8]: inactive
Potency [14]: inactive
Potency [17]: 0.501 µM (active)
Potency [15]: inactive
Potency [10]: 22.4 µM (active)
Potency [11]: inactive
Potency [12]: inactive
outcome [13]: inactive

COc1ccc(-c2nc3cnc(OCc4ccccc4)nc3n(CCC#N)c2=O)cc1
Potency [1]: > 11.4 µM
Potency [6]: > 9.22 µM
Potency [7]: > 46 µM
Potency [8]: inactive
Potency [14]: inactive
Potency [15]: inactive
Potency [18]: inactive
Potency [12]: inactive
outcome [13]: inactive
